SARS PLpro yeast – inhibitors of SARS-CoV papain-like protease in yeast; S. cerevisiae expressing SARS-CoV PLpro, growth rescue; Potency, µM (highest dose often 32.9 µM), actives largely listed as activators; 0.19% of 330,000 active; AID 485353; calls by dose curve; further: nearly all actives have a fitted effect of over 55% in size
AMA1 RON2 block – AMA1-RON2 (P. falciparum) interaction inhibition; AlphaScreen AMA1-biotinylated RON2 peptide binding; Potency, µM (doses to about 58.2 µM), hits mostly inhibitors; 0.2% of 360,000 active; further: nearly all actives have a fitted effect of over 45% in size
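AMA1 (3D7) with his tag at 25 nM final met compounds first, then biotinylated RON2 peptide at 25 nM; detection used donor plus acceptor beads, 10 µg/mL apiece, read by AlphaScreen after 30 min at room temperature.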
VACV Venus inh – inhibitors of vaccinia virus (Venus reporter); Vaccinia virus Venus reporter expression, fluorescence; Potency, µM (series often up to 36.5 µM), usual class: inhibitors; 0.46% of 330,000 active; AID 720580; calls by dose curve; tested in A549 cells; further: nearly all actives have a fitted effect of over 30% in size
Vaccinia mCherry – vaccinia inhibition (mCherry reporter); 0.63% of 310,000 active; Potency, µM (series often up to 36.5 µM), most hits filed as inhibitors; AID 720579; Vaccinia virus mCherry reporter infection, fluorescence; calls by dose curve; tested in A549 cells; further: nearly all actives have a fitted effect of over 35% in size
AmpC inh detg – inhibitors of E. coli AmpC beta-lactamase with detergent. P00811. AmpC hydrolysis of nitrocefin, absorbance 480 nm, 0.01% Triton. Potency, µM (titrated, usually from 114 µM), hits mostly inhibitors. 0.041% of 370,000 active. AID 485294; further: nearly all actives have a fitted effect of over 25% in size
Target sequence (P00811 whole entry, looked up): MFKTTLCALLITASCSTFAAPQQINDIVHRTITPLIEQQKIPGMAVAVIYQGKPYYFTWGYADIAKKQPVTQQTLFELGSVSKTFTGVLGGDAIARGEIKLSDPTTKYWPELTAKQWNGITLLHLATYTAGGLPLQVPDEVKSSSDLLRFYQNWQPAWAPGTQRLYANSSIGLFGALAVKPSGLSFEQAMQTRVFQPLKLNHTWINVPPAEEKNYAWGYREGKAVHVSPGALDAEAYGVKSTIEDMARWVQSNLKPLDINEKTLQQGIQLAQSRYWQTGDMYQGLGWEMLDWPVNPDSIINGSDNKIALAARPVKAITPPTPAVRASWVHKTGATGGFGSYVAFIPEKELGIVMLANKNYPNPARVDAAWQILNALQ
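AmpC (5.3 nM in the dispensed reagent) in 20 mM phosphate pH 7.0 with 0.01% (detergent screen) or 0.0001% Triton X-100 was preincubated with compounds for 15 min at room temperature. Nitrocefin was then added from an 800 uM solution, and hydrolysis was followed at 480 nm.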
AmpC no deterg – inhibitors of E. coli AmpC beta-lactamase without detergent; P00811; AmpC nitrocefin hydrolysis, absorbance 480 nm, 0.0001% Triton; Potency, µM (series often up to 57.1 µM), most hits filed as inhibitors; 0.52% of 330,000 active; AID 485341; further: nearly all actives have a fitted effect of over 20% in size
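AmpC (5.3 nM in the dispensed reagent) in 20 mM phosphate pH 7.0 with 0.01% (detergent screen) or 0.0001% Triton X-100 was preincubated with compounds for 15 min at room temperature. Nitrocefin was then added from an 800 uM solution, and hydrolysis was followed at 480 nm.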
Numbers stand for hits; – = inactive; ? = inconclusive; · = no result given; [ ] = dose if it differs, or a comment. Compounds with a hit are over-represented: about 1.3% of the library has one in this group of screens. Unless noted, the call rests on the fitted dose curve; in most records, active means well fitted curve in the direction sought with a large enough effect; inconclusive means small, poorly fitted or top-dose-only effect, or another doubt; inactive means no such curve, though single readings can be large; an effect the other way counts as inactive or inconclusive.

SMILES	SARS PLpro yeast	AMA1 RON2 block	VACV Venus inh	Vaccinia mCherry	AmpC inh detg	AmpC no deterg
CCC(C)Sc1cc(C(F)(F)F)c(C(=O)Nc2ccc(Cl)cc2)cn1 (stereo not given)	–	–	?	–	–	10µM
O=C(C[n+]1ccccc1Br)c1ccc2c(c1)CCCC2	·	·	–	–	·	·
CCN1CCN(c2ccc(S(=O)(=O)N3CCCCC3)cc2NC(=O)c2ccc([N+](=O)[O-])s2)CC1	–	–	10µM	8.9µM	–	–
CC(=O)NCCc1ccc(C(=O)COC(=O)c2cc(C)oc2C)cc1	–	–	–	–	·	–
COc1ccc(NC(=O)/C(Cl)=C(/Cl)S(=O)Cc2ccccc2)cn1 (stereo not given)	–	–	8.9µM	7.1µM	–	–
COc1ccc2[nH]c(C(=O)N/N=C/c3ccccc3OC)cc2c1	–	–	·	·	?	–
COc1ccc(C(=O)NC(=S)Nc2ccc(S(N)(=O)=O)cc2)cc1	–	–	–	–	–	–
O=C(c1cc(-c2ccco2)on1)N1CCN(c2ccccc2)CC1	–	–	–	–	–	3.16µM
COc1ccc(CS(=O)(=O)/C(Cl)=C(/Cl)C(=O)Nc2ccc(OC)nc2)cc1	–	–	10µM	·	–	–
CCN(CC)S(=O)(=O)c1cccc(NC(=O)CNc2cccc(S(=O)(=O)N3CCCC3)c2)c1	–	–	–	–	–	28.2µM
Cc1nc(NC(=O)c2ccco2)sc1-c1csc(Nc2ccc(Cl)cc2)n1	–	–	?	7.94µM	–	–
CN(C)S(=O)(=O)c1ccc(C(=O)Nc2nnc(-c3ccc4c(c3)CCCC4)o2)cc1	–	–	–	?	?	2.82µM
O=C(NCC1CCC2(CCN(Cc3cccc4cccnc34)CC2)O1)c1ccco1 (stereo not given)	·	·	–	–	·	·
Brc1ccc(CSc2ncnc3nc[nH]c23)cc1	–	–	–	–	–	–
C[C@]12c3[nH]c4ccc(Cl)cc4c3CCN1C(=O)[C@@H](CC(=O)NCC13CC4CC(CC(C4)C1)C3)C[C@@H]2C(=O)N1CCCCC1	–	–	?	28.2µM	·	–
O=C1CC[C@@H](C(=O)NCC2Cc3cc(Cl)cc(-c4ccc5[nH]ccc5c4)c3O2)N1 (stereo not given in full)	·	·	–	–	·	·
OC(COC(c1ccc(Cl)cc1)c1ccc(Cl)cc1)CN1CCN(c2ccccn2)CC1 (stereo not given)	–	28µM	–	–	–	–
Cc1ccc(-c2nc(CS(=O)(=O)CC(=O)N3CCN(c4cccc(C)c4C)CC3)c(C)o2)cc1	·	·	–	–	–	·
C=C(C)C1CC=C(C)/C(=N/NC(=O)c2ccccc2[N+](=O)[O-])C1 (stereo not given)	–	–	–	–	–	16µM
CC1CC[C@@]2(OC1)OC1C(O)C3C4CC[C@H]5CC(O[C@@H]6O[C@@H](CO)[C@H](OC7OC(CO)C(O)C(OC8OCC(O)C(O)[C@H]8O)[C@@H]7O[C@@H]7OC(CO)[C@H](O)[C@@H](O[C@@H]8OC(CO)C(O)C(O)C8O)C7O)C(O)C6O)C(O)C[C@]5(C)C4CC[C@]3(C)C1C2C (stereo not given in full)	·	·	8.9µM	7.9µM	·	·
CCn1c(-c2cccc(OC)c2)nc2cc(NC(C)=O)cc(C(=O)N3CCCC(C(C)=O)C3)c21 (stereo not given)	·	·	–	–	·	·
CCC1CCCCN1C(=O)COc1cc(=O)n(C)c2ccccc12 (stereo not given)	–	–	–	–	–	–
Cc1ccc2[nH]c(C(=O)N/N=C/c3ccccc3O)c(C)c2c1	–	–	?	3.5µM	–	–
COc1cc(/C=N/NC(=O)c2ccccc2)ccc1O	–	–	·	·	–	–
CCOc1ccc(NCc2nc3ccccc3n2CCOc2ccccc2)cc1	–	14µM	?	–	–	–
SMILES	SARS PLpro yeast	AMA1 RON2 block	VACV Venus inh	Vaccinia mCherry	AmpC inh detg	AmpC no deterg
COc1cc(OC)cc(-c2nnc(NC(=O)CCS(=O)(=O)c3ccccc3)o2)c1	–	–	?	6.3µM	–	–
O=C(Nc1cccc(S(=O)(=O)N2CCCCC2)c1)c1ccc([N+](=O)[O-])o1	–	–	10µM	11µM	–	–
C=CCC[C@H](Cc1ccc(F)cc1)C(=O)OC[C@@H](NC(=O)[C@@H](CC=C)CC(=O)N[C@@H](CO)Cc1ccccc1)C(C)(C)C	–	–	10µM	?	·	–
CC(C)c1c(C(=O)N2CCN(CCO)CC2)cnn1-c1nccc(-c2cccs2)n1	·	·	–	–	·	·
CS(=O)(=O)c1cc([N+](=O)[O-])c(Sc2nc3ccccc3[nH]2)c([N+](=O)[O-])c1	–	–	·	·	?	22.4µM
CC(=O)N1CCN(CCS(=O)(=O)c2cc(Cl)ccc2Cl)CC1	–	–	?	?	·	–
Cc1cc(C)cc(NC(=O)C(C)N2Cc3ccccc3C2=O)c1 (stereo not given)	·	·	–	–	–	·
Fc1ccc(Nc2ccnc(Nc3ccc(F)cc3)n2)cc1	–	–	11µM	10µM	–	?
C=CC[C@@H]1C=C[C@H](O/N=C/[C@@H](NS(=O)(=O)c2ccc(C)cc2)[C@H](C)/C=C/CC(=O)OC)[C@@H](CO)O1	–	·	·	·	?	–
COc1ccc(NC(=O)CN(C)C(=O)c2cc(-c3ccco3)nc3ccccc23)cc1	–	–	–	–	–	–
Cc1cc(CNC(=O)CCN2Cc3cc(Cl)ccc3OC(C)C2)nn1C (stereo not given)	·	·	–	–	·	·
C=CCC[C@@H](Cc1ccc(F)cc1)C(=O)OC[C@@H](NC(=O)[C@@H](CC=C)CC(=O)N[C@@H](CO)Cc1ccccc1)C(C)(C)C	–	–	?	–	·	–
CN(C)c1ccc(/C=C/c2ccnc3ccc(N)cc23)cc1	·	·	–	?	·	·
CCCCCCN(C(=O)CCCCCN1C(=O)NC(c2ccc(-c3ccccc3)cc2)C(C(=O)OCc2ccccc2)=C1C)C(C(=O)NCCCC)C1CCCCC1 (stereo not given)	–	·	·	·	–	–
Cc1nc2nc(SCC(=O)c3cccc([N+](=O)[O-])c3)[nH]c2cc1Br	–	–	–	–	–	–
CCCCNc1c(-c2ccc(SC(C)CC)cc2)nc2cnccn12 (stereo not given)	–	–	22µM	32µM	·	–
COc1ccc(N=CC2=C(O)CC(C)(C)CC2=O)cc1	12.6µM	–	–	·	–	–
COc1ccc(NC(=O)c2cc(S(=O)(=O)N3CCCCC3)cn2C)cc1Cl	·	·	–	–	–	·
O=C(O)CCCC(=O)Nc1ccccc1SCCS(=O)(=O)c1ccc(Cl)cc1	–	–	?	20µM	–	–
CCOC(=O)c1c(C)[nH]c(N=Nc2ccccc2)c1C	–	13µM	–	·	–	–
Cc1ccc2nc(/C(C#N)=C/c3ccc(-c4cccc([N+](=O)[O-])c4)o3)[nH]c2c1	–	?	–	–	–	11µM
CC1CN(CCS(=O)(=O)c2cc(Cl)ccc2Cl)CC(C)O1 (stereo not given)	–	–	?	11µM	–	–
Cn1cc(C(=O)Nc2ccc(Cl)cc2)c(C(F)(F)F)n1	–	–	·	·	–	–
O=C(NCCN1CCOCC1)c1ccc2c(c1)N(Cc1ccc(F)cc1)C(=O)CS2	–	–	–	–	?	44.7µM
Oc1ccccc1/C=N/Nc1nc2ccccc2o1	–	–	?	?	–	–
COc1ccc(/C=N/NC(=O)c2ccc(C)cc2)cc1CN1CCN(c2ccc(F)cc2)CC1	–	–	–	–	?	–
